The source of these data is PubChem BioAssay (NCI).

This is part of a sample that, as a whole, favours compounds with a hit. Of some 83,000 tested, about 20% had one in any assay.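 96-well plates, one dose, 48 hours. Percent growth reported; active if below 10.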 Calls of active or inactive are those of the source.

In this assay the test system is SK-MEL-5 melanoma. Description: NCI-60 one-dose screen, 48 h (100 = growth as untreated, 0 = no growth, -100 = all killed). The note with it: 10 µM unless noted. As for the experimental part: Growth inhibition of the SK-MEL-5 human tumor cell line is measured as a screen for anti-cancer activity. Cells are grown in 96 well plates and exposed to the test compound for 48 hours. Compounds are tested at a single concentration, which is 10^-5 M for most compounds. The reported endpoint is percent growth (GI% or GIPRCNT), where numbers from 0 - 100% represent growth inhibition, and numbers from -100% - 0 represent cell death. For example, a value of 40 represents 60% growth inhibition. A value of 0 means no net growth occurred over the course of the experiment. A value of -40 indicates 40% of cells at the beginning of the experiment died by the end of the experiment. A value of -100 means all cells are dead at the end of the experiment.
NCI-60 Human Tumor Cell Lines Screen was performed using the standard one-dose NCI protocol, which is described in more detail at https://dtp.cancer.gov/discovery_development/nci-60/default.htm.
Compounds with GIPRCNT values below 10 were considered active. Activity score was based on GIPRCNT using the following formula: […]
Score is 0 for GIPRCNT values of 100 or above, 50 for GIPRCNT values of 0, and 100 for GIPRCNT values of -100.
As to `NC(CSC(c1ccccc1)(c1ccccc1)c1ccc(F)cc1)C(=O)O` (stereo not given), the growth was 15.2% (inactive). Then `CC1(C)N=C(N)N=C(N)N1c1cccc(CCCCc2ccccc2)c1`, with -96.7% (active); and `COc1cc(C(=O)NNC(=O)c2ccccc2C(=O)O)cc(OC)c1OC`, with 38.2% (inactive); and `COc1ccc(-c2nn(-c3ccc(NC(=O)Nc4ccc(Cl)c(Cl)c4)cc3)cc2-c2ccncc2)cc1Cl`, with -27.5% (active). On to `CCC1S/C(=N\N=C(/C)c2ccco2)N(c2ccccc2)C1=O` (stereo not given), for which the growth is 146% (inactive). Take `CN1CCN(Cn2nc(-c3cc(F)c(Cl)cc3Cl)n(/N=C/c3ccc(N(C)C)cc3)c2=S)CC1`: the growth is 79.7% (inactive). As for `Cl[C@@H]1CCO[C@H](c2cc3ccccc3c3ccccc23)C1`, the figure is 93% (inactive); as for `COc1cc(/C=C/C(=O)c2ccc(Oc3ncnc4ccccc34)cc2)cc(OC)c1OC`, 81% (inactive). Regarding `C=C1C(=O)O[C@H]2[C@H]1CC/C(COC(=O)c1cccc3ccccc13)=C\CC[C@@]1(C)O[C@@H]21`, the growth is -89% (active).

Consider `CSc1ccc(C(=O)C[n+]2cccc(C)c2)cc1`, for which the growth was 100% (inactive).

Take `CC(=O)Oc1ccc(C(OC(C)=O)OC(C)=O)cc1`: the growth is 105% (inactive). For the molecule `C=CC(C)(O)CCC1C(=C)CCC2C(C)(C)CCCC12C` (stereo not given), the growth is 107% (inactive).

For `COC1=C(OC)C(=O)C=CC1=O`, the growth is 111% (inactive).

Take `Cc1cn([C@]2(CF)O[C@H](CO)C2C)c(=O)[nH]c1=O` (stereo not given in full): the growth is 89.4% (inactive).

`CC(Cl)(CCl)CS(=O)(=O)c1ccc(Cl)cc1` (stereo not given): the growth was 100% (inactive).

On to `COc1ccc(/C=C/C(=O)/C=C(/C=C/c2ccc(OC)c(OC)c2OC)OB(F)F)c(OC)c1OC`, for which the growth is 36.8% (inactive). For `COc1ccc(Cl)cc1NC(=O)c1cc2c([nH]1)-c1nc(NC(=O)C(C)C)sc1CC2`, the growth is 77.6% (inactive). `O=C(Cn1c2ccccc2c2ccncc21)N/N=C/c1cc(O)c(O)c(O)c1`: the growth is 101% (inactive). As for `Cc1ccc(=O)n(-c2ccc(Br)cc2F)c1`, the figure is 97.3% (inactive); as for `Cc1cccc[n+]1CCC[n+]1ccccc1C`, 101% (inactive); as for `Nc1nccc2c1ccn2-c1ccc(NC(=O)c2ccc(N3CCOCC3)c(C(F)(F)F)c2)cc1`, -89.6% (active).

As for `C=C1C(=O)O[C@H]2[C@H]1CC/C(COC(=O)n1ccnc1C)=C\CC[C@@]1(C)O[C@@H]21`, the growth is 106% (inactive).

For `CC(=O)Nc1ccc(OC(=O)c2ccccc2O)cc1`, the growth is 109% (inactive). On to `O=C1c2ccccc2OC=C(c2ccccc2)N1CCCCN1CCCCC1`, for which the growth was 84.5% (inactive). Take `COc1cc(NC(C)CCCN2C(=O)c3ccccc3C2=O)c2ncccc2c1OC` (stereo not given): the growth is 84.3% (inactive). As for `COc1ccc(-c2cnc(-c3ccc(F)cc3)[nH]2)cc1`, the figure is 101% (inactive); as for `O=C(CSc1nnc(-c2ccccc2)o1)Nc1ccc(C(=O)/C=C/c2ccccc2)cc1`, 78.9% (inactive). Consider `CN1CCN(Cn2nc(-c3cc(Cl)cc(Cl)c3Cl)n(/N=C/c3ccc(Cl)cc3)c2=S)CC1`, for which the growth is 92.3% (inactive). As to `CCOc1ccc(-n2c(-c3cc(OC)c(OC)c(OC)c3)nnc2-c2ccc(OC)cc2N)cc1`, the growth was 66% (inactive).

For `COc1cc2c(/C=C3/C(=O)Nc4ccc(O)cc43)c(Cl)n(Cc3cc(OC)c(OC)c(OC)c3)c2cc1C`, the growth is -64.5% (active). For `Nc1ncc(-c2ccc3ncnc(Nc4cncc(Cl)c4)c3c2)cn1`, the growth is 66.4% (inactive). For the molecule `COc1ccc(-c2nnc(SCC(=O)Nc3ccc(C(=O)/C=C/c4ccc(OC)c(OC)c4)cc3)o2)cc1`, the growth was 75.9% (inactive). `C=C1C(=O)O[C@H]2[C@H]1CC/C(COC(=O)c1cc(OC)c(OC)c(OC)c1)=C\CC[C@@]1(C)O[C@@H]21`: the growth is -23.8% (active). Turning to `Nc1nc(-c2cc3c(cc2Cl)NC(=O)/C3=C/c2ccc(Cl)cc2)cs1`, the growth is 6.5% (active). As for `O=C(Nc1ccc(-n2ccc3c(NC(=O)c4ccccc4)nccc32)cc1)Nc1ccc(Cl)c(Cl)c1`, the growth was -97.9% (active). As for `C=C1c2c(Cl)ccc(O)c2C(O)=C2C(=O)[C@]3(O)C(O)=C(C(N)=O)C(=O)[C@@H](N(C)C)[C@@H]3[C@@H](O)[C@H]12`, the growth was 20.4% (inactive).

Consider `c1ccc(CNCCN(CCNCc2ccccn2)Cc2ccc3ccccc3c2)nc1`, for which the growth was -43.1% (active). With `COc1ccc(-c2nn(-c3ccc(NC(=O)c4ccc(Cl)c(C(F)(F)F)c4)cc3)cc2-c2ccncc2)cc1Cl`, the growth is -69.3% (active). Take `O=[N+]([O-])c1ccc(NS(=O)(=O)c2ccccc2)c2ccccc12`: the growth was 0.136% (active). Consider `COc1cc([C@@H]2c3cc4c(cc3C(OC3O[C@@H]5COC(C)O[C@H]5[C@H](O)[C@H]3O)C3COC(=O)[C@@H]32)OCO4)cc(OC)c1O` (stereo not given in full), for which the growth is 17.4% (inactive).
